Assay outcomes as filed in PubChem.
Sampled rows, rich in hits. Any-hit rate of the full collection: about 19%.
TDP1 cell noCPT: qHTS for Inhibitors of human tyrosyl-DNA phosphodiesterase 1 (TDP1): qHTS in cells in absence of CPT | DT40 Tdp1-/- hTDP1 cells, no CPT, ATP luminescence, 48 h | Potency, µM (top dose mostly 46.2 µM), for inactives: at the top dose activity change, negative = growth inhibition, most hits filed as inhibitors | 420,000 tested, 15% active | AID 686978, 2013; further: potency means the concentration at half of the fitted maximal effect; nearly all actives have a fitted effect of over 55% in size
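No-CPT arm: Tdp1-/-;hTDP1 DT40 cells (400/well) plus compounds, incubated ≥48 hr at 37 °C. Readout CellTiter-Glo luminescence.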
TDP1 cell CPT: growth inhibition of DT40 Tdp1-/-;hTDP1 cells with camptothecin (screen for TDP1 inhibitors) | chicken DT40 Tdp1-/-;hTDP1 cells + 20 nM CPT, ATP luminescence, 48 h | Potency, µM (highest dose often 46.2 µM), without a hit: at the top dose activity change, negative = growth inhibition, hits mostly inhibitors | 420,000 tested, 12% active | AID 686979; further: potency means the concentration at half of the fitted maximal effect; nearly all actives have a fitted effect of over 55% in size
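Chicken DT40 Tdp1-/- cells stably complemented with human TDP1 were seeded at 400 cells/well in medium containing 20 nM camptothecin, exposed to pin-transferred compounds, and grown at 37 °C for at least 48 hr. Viability was read as ATP luminescence.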
IL1B secr inh: inhibitors of inflammasome signaling (IL-1 beta secretion); AID 743279; 360,000 tested, 4.7% active; THP-1 LPS/ATP IL-1B secretion, AlphaLISA, 16 h; active compounds read low; activity change, % at 57.5 µM; in the data active means activity change below about -50%; inconclusive means mostly about -30% to -49%
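Secreted IL-1B measured by AlphaLISA bead assay after 16 h compound exposure of THP-1 cells; compounds (final up to 57.5 uM) added 1 h before LPS (250 ng/mL) and ATP (1.25 mM) stimulation; lower signal means less secretion.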
HT1080 IDH1KD tx: kills HT-1080 cells with IDH1 knockdown. AID 686971. 360,000 tested, 2% active. HT-1080 IDH1 knockdown viability, ATP luminescence, 48 h. Potency, µM (doses to about 46.1 µM), for inactives: at the top dose activity, negative = toxicity, usual class: cytotoxic;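 further: potency means the concentration at half of the fitted maximal effect; 0% = DMSO wells and -100% = cell-free medium wells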
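Cytotoxicity counter-line: IDH1KD HT-1080, 48 h, CellTiter-Glo. Curves classed by r2, magnitude and activity.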
HT1080NT lethal: kills 2HG-producing HT-1080-NT fibrosarcoma cells; Potency, µM (doses to about 46.1 µM), without a hit: top-dose activity, negative = less viability, usual class: cytotoxic; HT-1080-NT fibrosarcoma viability, CellTiter-Glo ATP luminescence, 48 h; 360,000 tested, 1.6% active; AID 686970;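 further: NT is the 2HG producing partner of a matched IDH1 knockdown line; potency means the concentration at half of the fitted maximal effect; 0% = DMSO-treated cells and -100% = media-only wells without cells; nearly all actives have a fitted effect of over 55% in size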
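750 cells/well, RPMI + 5% FBS; 2 h settle, compound pin-transfer, 48 h at 37 degrees C. CellTiter-Glo 10 min RT, luminescence. Normalized to DMSO and media-only wells.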
The depositor's hits bear a star; ? = inconclusive; . = not tested or not shown; ! = not active in a repeat; [ ] = remark or other dose. Unless noted, the call rests on the fitted dose curve; in most records, active means well fitted curve in the direction sought with a large enough effect; inconclusive means small, poorly fitted or top-dose-only effect, or another doubt; inactive means no such curve, though single readings can be large; an effect the other way counts as inactive or inconclusive. Unless noted, on the % scale 0 is the no-effect control and ±100 the full control effect.

SMILES	TDP1 cell noCPT	TDP1 cell CPT	IL1B secr inh	HT1080 IDH1KD tx	HT1080NT lethal
Cc1ccc(Cc2c(-c3ccco3)nc3ccc(C)cn23)cc1	13µM*	16µM*	-10	-29%	-18%
O=C(NCc1nc2ccccc2[nH]1)c1cccc(Cl)c1	-5%	-22%	.	.	.
Cc1ccnc(NC(=S)N2CCN(c3cccc(C(F)(F)F)c3)CC2)c1	?	?	-88*	?	?
O=[N+]([O-])c1ccc(C=NNC(=S)Nc2ccc(F)cc2)cc1	2.9µM*	1.5µM*	0	-13%	-11%
CCCCC(c1nnnn1CC1CCCO1)N1CCN(c2ccccc2)CC1 (centres undefined)	9%	-1%	19	7%	0%
Cc1cccc2sc(N(CCN(C)C)C(=O)c3ccc4ccccc4c3)nc12	?	?	-9	-1%	2%
COc1ccc(Oc2ncc3nc(-c4ccc(OC)cc4)c(=O)n(Cc4cccs4)c3n2)cc1	-2%	4%	.	.	.
CC1CCc2ccc(F)cc2N1S(=O)(=O)c1cccs1 (centres undefined)	?	?	2	-25%	?
CCCNC(=O)c1cc(C2CCCCN2C(=O)c2cc(F)ccc2C)on1 (centres undefined)	-22%	-28%	38	0%	13%
O=C(CCCCCn1c(=S)[nH]c2cc3c(cc2c1=O)OCO3)N1CCN(C(=O)c2ccco2)CC1	-29%	-23%	0	-3%	-24%
NC(CO)c1csc(NC(=O)Nc2ccccc2Cc2ccccc2)n1 (centres undefined)	?	?	-13	-12%	-2%
O=C(CCC(=O)N1CCSc2ccccc21)NCc1ccc(Cl)cc1	-20%	-24%	-18	7%	11%
CO/N=C(\C(=O)N[C@@H]1C(=O)N2C(C(=O)O)=C(CSc3cnns3)CS[C@H]12)c1csc(N)n1	-11%	2%	.	.	.
Cc1ccccc1NC(=O)c1c(NC(=O)c2ccncc2)sc2c1CCC(C(C)(C)C)C2 (centres undefined)	6.5µM*	18µM*	.	.	.
C=CC[C@@H](CC(=O)N[C@@H](CO)Cc1ccccc1)C(=O)N[C@@H](COC(=O)[C@@H](CC=C)Cc1ccc(F)cc1)Cc1c[nH]c2ccccc12	21µM*	16µM*	-51*	-9%	-8%
COc1ccc(Cl)c(NC(=O)C/C(C)=N/NC(=O)CCc2ccccc2)c1	-18%	-15%	?	-24%	-24%
COc1ccc(NS(=O)(=O)c2ccc3c(c2)CCN3C(=O)C2CC2)cc1OC	5.2µM*	8.2µM*	.	.	.
CCCCCN1C(C(=O)c2ccccc2)=C(NC(C)=O)c2ccccc2S1(=O)=O	18µM*	16µM*	.	.	.
Cc1ccccc1C(=O)Nc1nnc(-c2ccc(F)cc2)o1	5.8µM*	6.5µM*	69	?	?
CC(C)CNC(=O)C1(C)CCCN1C(=O)c1cccnc1 (centres undefined)	-25%	-13%	26	8%	19%
CC1=C(c2ccc(C)c(C)c2)S(=O)(=O)N=C1N1CCC(C(=O)N2CCC(C(N)=O)CC2)CC1	7%	3%	.	.	.
CN(C)CC(C)(C)CNS(=O)(=O)c1ccc(Cl)s1	-5%	-1%	-4	-9%	0%
O=C(Nc1cccnc1)C1Cc2c(-c3ccccc3Oc3ccccc3)ccnc2O1 (centres undefined)	23µM*	?	?	?	?
CCCCc1nc2sc3c(SCC(=O)NCc4ccco4)ncnc3c2c2c1CCC2	11µM*	13µM*	17	1%	0%
COCCNC(=O)C(c1ccc(Cl)cc1)N(CCOC)C(=O)CCC(=O)Nc1ccccn1 (centres undefined)	-4%	-23%	2	27%	?
SMILES	TDP1 cell noCPT	TDP1 cell CPT	IL1B secr inh	HT1080 IDH1KD tx	HT1080NT lethal
Cc1ccoc1C(=O)Nc1cccc2ccccc12	21µM*	9.2µM*	-10	-3%	1%
O=C(c1cccc(N2CCCC2=O)c1)N1CCN(c2ccc(F)cc2)CC1	17%	4%	3	8%	5%
COCCS(=O)(=O)N(Cc1ccc(Br)cc1)[C@@H](C)C(=O)OC	-27%	-17%	-10	-3%	-1%
O=C(CCN1C(=O)S/C(=C\c2ccccc2)C1=O)N1CCOCC1	-30%	?	-80*	2%	4%
CCCc1cnc2c(c1SCC(=O)Nc1ccccc1OCC)c(=O)n(C)c(=O)n2C	-5%	2%	.	.	.
COc1ccc(N2C(=O)c3ccccc3NC2c2ccc(OC)c(COc3ccccc3F)c2)cc1 (centres undefined)	?	-17%	.	.	.
O=C(CCCN1CCC(O)(c2ccc(Cl)cc2)CC1)c1ccc(F)cc1	16µM*!	27µM*!	-68*	13%	6%
COc1cccc(N2CCN(c3ccc4nnc(CCC(=O)Nc5ccc(OC)c(OC)c5)n4n3)CC2)c1	?	?	4	25%	10%
O=C(NCCc1ccccc1)c1cc(-c2ccco2)on1	?	6.3µM*	0	-29%	?
COc1ccc(Cl)c(-c2cc(C(=O)Nc3ccc(F)cc3)[nH]n2)c1	23µM*	15µM*	?	-20%	-6%
Oc1c(C(c2ccccc2)N2CCOCC2)ccc2ccccc12 (centres undefined)	9.2µM*	8.2µM*	-99*	-19%	-14%
COc1ccc(CCc2nc3ccccc3n2C(CCc2ccccc2)c2nc3ccccc3[nH]2)cc1 (centres undefined)	?	?	-16	-8%	-13%
CCN(CC)c1ccc(/C=C2\C(=N)N3N=C(CC(=O)N4CCOCC4)SC3=NC2=O)cc1	0%	10%	19	-8%	18%
CS(=O)(=O)Cc1nc2ccccc2oc1=O	6.5µM*	6.5µM*	10	-2%	-8%
CC(=O)CCC(=O)N1CCCC(CNC(=O)c2ccc(-c3ccccc3)cc2)C1 (centres undefined)	?	?	-16	6%	-4%
CC1CC(C)(C)CC2(C1)NC(=O)N(CC(=O)NCc1ccccc1F)C2=O (centres undefined)	4%	1%	24	0%	1%
COc1cc(CNCc2ccccn2)ccc1OCc1ccc(Cl)c(Cl)c1	?	?	-93*	?	?
